Measurements: PubChem BioAssay (NCATS)
Inconclusive results are not listed. A call without a number means that no potency is given here. Active and inactive are the calls of the source. The call rests on the fitted dose curve; in most records, active means well fitted curve in the direction sought with a large enough effect; inconclusive means small, poorly fitted or top-dose-only effect, or another doubt; inactive means no such curve, though single readings can be large; an effect the other way counts as inactive or inconclusive.

Experiments:
[1] = target: Metallo-beta-lactamase type 2 (Klebsiella pneumoniae) (UniProt C7C422); experiment: qHTS to identify inhibitors of the New Delhi Metallo-beta-lactamase (NDM): assay validation screen against the NCATS LOPAC Collection (AID 1794843); further: potency means the concentration at half of the fitted maximal effect
Sequence of Metallo-beta-lactamase type 2 (Klebsiella pneumoniae) (C7C422 whole entry, looked up): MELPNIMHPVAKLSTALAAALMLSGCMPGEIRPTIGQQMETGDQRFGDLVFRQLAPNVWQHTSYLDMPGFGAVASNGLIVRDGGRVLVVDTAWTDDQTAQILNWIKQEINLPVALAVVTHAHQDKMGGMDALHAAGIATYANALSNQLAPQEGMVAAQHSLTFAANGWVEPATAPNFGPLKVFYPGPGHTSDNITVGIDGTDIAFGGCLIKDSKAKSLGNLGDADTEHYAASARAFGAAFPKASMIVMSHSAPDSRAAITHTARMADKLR
How it was run: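 Nitrocefin hydrolysis (50 uM substrate stock) by NDM-1, 2 nM final, was followed by 485 nm absorbance after compound preincubation; buffer was 50 mM HEPES pH 7.0, 1 uM ZnSO4, 0.01% Tween20.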

[2] = target: Phospholipid hydroperoxide glutathione peroxidase GPX4 (Homo sapiens) (UniProt P36969); experiment: Primary qHTS Assay for Inhibitors of Recombinant Selenoprotein Glutathione Peroxidase 4 (GPX4) (AID 1845192); further: nearly all actives have a fitted effect of over 65% in size; further: potency means the concentration at half of the fitted maximal effect
Sequence of Phospholipid hydroperoxide glutathione peroxidase GPX4 (Homo sapiens) (P36969 whole entry, looked up): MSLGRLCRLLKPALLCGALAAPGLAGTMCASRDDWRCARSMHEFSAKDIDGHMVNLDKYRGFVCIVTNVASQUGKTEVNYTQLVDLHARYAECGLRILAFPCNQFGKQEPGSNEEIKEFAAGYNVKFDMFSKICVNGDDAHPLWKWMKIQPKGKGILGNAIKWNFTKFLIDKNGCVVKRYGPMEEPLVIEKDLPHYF
How it was run: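 GR-coupled readout: 100 nM GR, 1 mM GSH, 0.5 mM NADPH; NADPH fluorescence (ex 340/em 450 nm) read at t=0 and after 15 min RT. GPX4 200 nM, preincubated 30 min with compound; substrate 0.5 mM CHP.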

[3] = target: Glutathione peroxidase 1 (Homo sapiens) (UniProt P07203); experiment: Primary qHTS Assay for Inhibitors of Recombinant Selenoprotein Glutathione Peroxidase 1 (GPX1) (AID 1845191); further: nearly all actives have a fitted effect of over 65% in size
Sequence of Glutathione peroxidase 1 (Homo sapiens) (P07203 whole entry, looked up): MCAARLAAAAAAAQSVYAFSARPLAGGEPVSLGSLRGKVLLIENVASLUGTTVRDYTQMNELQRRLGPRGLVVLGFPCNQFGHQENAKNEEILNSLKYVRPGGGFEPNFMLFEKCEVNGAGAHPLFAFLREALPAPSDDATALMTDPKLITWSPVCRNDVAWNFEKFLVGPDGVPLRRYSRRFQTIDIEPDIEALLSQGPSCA
How it was run: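 Recombinant GPX1 (10 nM final) was preincubated with compound for 30 min at room temperature, then reacted with 1 mM GSH, 0.5 mM CHP, 0.5 mM NADPH and 100 nM glutathione reductase; NADPH fluorescence (340/450 nm) was read at 0 and 15 min.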

SMILES	Potency [1]	Potency [2]	Potency [3]
O=[N+]([O-])c1ccc2nc(N3CCNCC3)ccc2c1	inactive	inactive	
CC[N+](C)(CC)CCOC(=O)C(O)(c1ccccc1)c1ccccc1		inactive	inactive
CC(C)(C)c1o[nH]c(=O)c1CC(N)C(=O)O (stereo unspecified)	inactive	inactive	
C[C@H](N)CN1CCc2ccc(Br)cc21	inactive	inactive	inactive
CC(N)Cc1ccc(O)cc1 (stereo unspecified)		inactive	inactive
CCCN(CCC)C1CCc2cccc(O)c2C1 (stereo unspecified)	inactive	inactive	
CC1(C(=O)O)C2CCC(O2)C1(C)C(=O)O (stereo unspecified)	inactive	inactive	inactive
CC[C@H]1CN2CC[C@H]1C[C@H]2[C@H](O)c1ccnc2ccc(OC)cc12		inactive	inactive
COC(=O)N1CCN(C(=O)Cc2ccc(Cl)c(Cl)c2)C(CN2CCCC2)C1 (stereo unspecified)		inactive	inactive
O=[N+]([O-])/C=C/c1ccc2c(c1)OCO2	inactive	inactive	
CCCCCCCCCC(=O)O[C@H]1CC[C@H]2[C@@H]3CCC4=CC(=O)CC[C@]4(C)[C@H]3CC[C@]12C			inactive
Cc1cc([C@@H]2CCCN2C)on1	inactive	inactive	inactive
O=S1(=O)N(CCN2CC=C(c3c[nH]c4cc(F)ccc34)CC2)c2cccc3c2N1CCC3	inactive	inactive	inactive
NCCc1c[nH]c2ccc(C(N)=O)cc12	inactive	inactive	inactive
C[C@H]1C2Cc3ccc(O)cc3[C@@]1(C)CCN2CC1CC1	inactive	inactive	inactive
CC(N)Cc1c[nH]c2ccc(O)cc12 (stereo unspecified)	inactive	inactive	
CC(C)(O)[C@@H]1C2OC(=O)[C@@H]1[C@]1(O)C[C@H]3O[C@]34C(=O)O[C@H]2[C@]14C (tested in a mixture with another compound)	inactive	inactive	inactive
C[N+]1(C)CCN(c2ccccc2)CC1	inactive	inactive	
O=C1/C(=C/c2ccccc2)C[C@@]2(O)[C@H]3Cc4ccc(O)c5c4[C@@]2(CCN3CC2CC2)[C@H]1O5		inactive	inactive
NC(Cc1cc(O)c(O)cc1O)C(=O)O (stereo unspecified)	3.98 µM (active)	inactive	inactive
NCC(CP(=O)(O)O)c1ccc(Cl)cc1 (stereo unspecified)	inactive	inactive	inactive
O=C(O)C(Cl)(Cl)Cl		inactive	inactive
CN1CC[C@@]2(C)c3cc(OC(=O)Nc4ccccc4)ccc3N(C)[C@@H]12	inactive	inactive	
Cc1o[nH]c(=O)c1CC(N)C(=O)O (stereo unspecified)	inactive	inactive	inactive
Cc1c2ccncc2c(C)c2c1[nH]c1ccccc12		inactive	inactive
Cn1sc(Cl)cc1=O		inactive	inactive

SMILES	Potency [1]	Potency [2]	Potency [3]
CCC1C(C)=NN=C(c2ccc(OC)c(OC)c2)c2cc(OC)c(OC)cc21 (stereo unspecified)		inactive	inactive
CCC1(C)CC(=O)NC(=O)C1		inactive	inactive
C=CCN1C[C@@H](C)N([C@H](c2ccc(C(=O)N(CC)CC)cc2)c2cccc(OC)c2)C[C@@H]1C		inactive	inactive
CC(N)Cc1c[nH]c2ccc(OCc3cccs3)cc12 (stereo unspecified)		inactive	inactive
CCCN(CCC)C1Cc2cc(OC)c(OC)cc2C1		inactive	inactive
CCOC(=O)c1ccccc1C(=O)OCC		inactive	inactive
NC(C(=O)O)c1cc(=O)[nH]o1 (stereo unspecified)		inactive	inactive
NC(CCCCCP(=O)(O)O)C(=O)O (stereo unspecified)		inactive	inactive
CC(Cc1ccc(OCC(=O)O)cc1)NCC(O)c1cccc(Cl)c1 (stereo unspecified)		inactive	inactive
CC1=CC2/C=C(\C)CCC(O)C3OC(C)(C)OC3CC(=O)OC23C(=O)NC(CC(C)C)C3C1C (stereo unspecified)		inactive	inactive
Oc1ccc2c3c1O[C@H]1c4oc5ccccc5c4C[C@@]4(O)C(C2)N(CC2CC2)CCC314 (stereo partly specified)		inactive	inactive
Ic1ccccc1CNC1C2CCN(CC2)C1C(c1ccccc1)c1ccccc1 (stereo unspecified)		inactive	inactive
ClC1C(Cl)C(Cl)C(Cl)C(Cl)C1Cl (stereo unspecified)		inactive	inactive
CC(C)(O)[C@@H]1[C@H]2OC(=O)[C@@H]1[C@]1(O)C[C@H]3O[C@]34C(=O)O[C@H]2[C@]14C		inactive	inactive
c1ccc2c(c1)[I+]c1ccccc1-2		inactive	inactive
Oc1ccc2c3c1O[C@H]1[C@@H](O)CC[C@@]4(O)[C@@H](C2)N(CC2CCC2)CC[C@]314		inactive	inactive
Clc1ccc(N2CC3CCC(C2)N3)nn1		inactive	inactive
C[C@H](N)Cc1cccc(C(F)(F)F)c1		inactive	inactive
NC(=O)c1cc(N2CC2)c([N+](=O)[O-])cc1[N+](=O)[O-]		inactive	inactive
COc1ccccc1CN[C@H]1C2CCN(CC2)[C@H]1C(c1ccccc1)c1ccccc1		inactive	inactive
N=C(N)c1ccc(CS(=O)(=O)F)cc1		inactive	inactive
CC(=O)O[C@H]1CC[C@H]2[C@@H]3CCC4=CC(=O)CCC4=C3C=C[C@]12C		22.4 µM (active)	inactive
CCC1(CC)C(=O)NC(=O)N(C)C1=O		inactive	inactive
CC(=O)OCC1=C(C(=O)O)N2C(=O)[C@@H](NC(=O)CCC[C@@H](N)C(=O)O)[C@H]2SC1		inactive	inactive
C[N+]1(C)CCc2cc3c(cc2[C@H]1[C@@H]1OC(=O)c2c1ccc1c2OCO1)OCO3		inactive	inactive
